{"source": "PubChem BioAssay (EPA / NIEHS)", "note": "Inconclusive results are not listed. Active and inactive are the calls of the source. The calls were made as follows: active = hit-call score of the fitted dose curve at least 0.9, where 1 is the maximum; inconclusive = response in the unintended direction; inactive = score below 0.9."}
{"read-out": "glucuronosyltransferase (UGT1A1), UGT1A1 (gene 54658)", "assay": "CLD_UGT1A1_48hr: CellzDirect (CLD) Gene Expression Assay for glucuronosyltransferase (UGT1A1) at 48 hours (AID 2283709);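 also: actives increase expression relative to DMSO so potency refers to induction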", "procedure": "CLD_48hr is a cell-based, multiplexed-readout assay that uses hepatocyte, a human liver primary cell, with measurements taken at 48 hours after chemical dosing in a 96-well plate.CLD_UGT1A1_48hr is one of 16 assay component(s) measured or calculated from the CLD_48hr assay. It is designed to make measurements of mRNA induction, a form of inducible reporter, as detected with chemiluminescence signals by Quantitative Nuclease Protection Assay (qNPA) technology.Data from the assay component CLD_UGT1A1_48hr was analyzed at the endpoint, CLD_UGT1A1_48hr, in the positive analysis fitting direction relative to DMSO as the negative control and baseline of activity. Using a type of inducible reporter, gain-of-signal activity can be used to understand changes in the reporter gene as they relate to the gene UGT1A1. Furthermore, this assay endpoint can be referred to as a primary readout. To generalize the intended target to other relatable targets, this assay endpoint is annotated to the transferase intended target family, where subfamily is glucuronosyltransferase.\nHuman hepatocyte cultures were treated daily for two consecutive days with fresh dosing solutions containing appropriate concentrations of the 320 ToxCast chemicals (chemical identities were blinded to CellzDirect and other ToxCast collaborators), vehicle control (0.2% DMSO), and positive control inducers as summarized in Table 1. Due to the large number of treatment groups and chemicals examined, the ToxCast chemicals were divided into two groups (spanning two independent cultures of hepatocytes from separate donor preparations (Hu778: ToxCast plates 1 and 2; Hu776: ToxCast plates 3 and 4). Each preparation of human hepatocyte cultures was treated with respective vehicle control, medium only control, set of six positive controls/reference chemicals for the five hepatic receptor pathways, and a subset of eight of the ToxCast chemicals (indoxacarb, pyrithiobac-sodium, norflurazon, cyhalofop-butyl, methomyl, thiram, acetochlor, and propiconazole). These replicate data, coupled with internal replicates designed within the blinded ToxCast chemical library, provided additional data to evaluate interindividual differences between hepatocyte preparations and their potential impact on chemical profiles.Cell morphology and integrity were evaluated using phase-contrast microscopy as an indicator of hepatocyte cell health (Tyson & Green, 1987). Cultures for each treatment group (i.e., media, vehicle [0.2% DMSO], positive control inducers [multiple concentrations], and the ToxCast chemicals [multiple concentrations]) were observed and cell morphology was assessed relative to vehicle control cultures at each harvest time point (0, 6, 24, or 48 h). […] Images were evaluated at the conclusion of the study to assess changes in cell integrity and account for the effects of chemical exposure on uncharacteristic changes in concentration-dependent gene expression profiles. The results from these determinations of apparent cytotoxicity were annotated (yes/no) alongside the corresponding qNPA data for reference.At the conclusion of each treatment period, hepatocyte cultures (96-well) were washed with 1 volume of HBSS, lysed by addition of 25 ul ArrayPlate lysis buffer (HTG, Tucson, AZ), and 70 ul/well of Denaturation Oil, denatured by incubation at 95C for 10 min, and frozen at approximately -70C until analysis by nuclease protection assay (qNPA) (Roberts et al., 2007). For qNPA analysis, cell lysates were thawed at 50C for approximately 30 min, qNPA probes were added, and samples were incubated at 95C for 10 min to begin the detection process by denaturing the target RNA, dissociating the duplexes and secondary structure hybridization. At the conclusion of the hybridization period, S1 nuclease reagent was added to each sample to digest all nonprotected nucleotides at 50C for 60-90 min. […]"}
{"smiles": "CCOP(=O)(OCC)Oc1cc(C)nc(C(C)C)n1", "outcome": "inactive"}
{"smiles": "COc1ccc(C(=CC(=O)N2CCOCC2)c2ccc(Cl)cc2)cc1OC", "outcome": "inactive"}
{"smiles": "CCOP(=O)(SC(C)CC)N1CCSC1=O", "note": "(stereo not given)", "outcome": "inactive"}
{"smiles": "CCOP(=S)(OCC)OC(Cl)C(Cl)(Cl)Cl", "note": "(stereo not given)", "AC50": "4.19 µM (active)"}
{"smiles": "COc1cc(OC)nc(Sc2cccc(Cl)c2C(=O)O)n1", "outcome": "inactive"}
{"smiles": "COP(=O)(OC)C(O)C(Cl)(Cl)Cl", "note": "(stereo not given)", "AC50": "0.0665 µM (active)"}
{"smiles": "CN(C)C(=O)Nc1cccc(C(F)(F)F)c1", "outcome": "inactive"}
{"smiles": "CC1(C(=O)Nc2ccc(O)c(Cl)c2Cl)CCCCC1", "outcome": "inactive"}
{"smiles": "CCCCOC(=O)[C@@H](C)Oc1ccc(Oc2ccc(C#N)cc2F)cc1", "outcome": "inactive"}
{"smiles": "CCCSP(=O)(OCC)Oc1ccc(Br)cc1Cl", "note": "(stereo not given)", "AC50": "20 µM (active)"}
{"smiles": "C[N+]1(C)CCCCC1", "outcome": "inactive"}
{"smiles": "CCOC(=O)COc1cc(-c2nn(C)c(OC(F)F)c2Cl)c(F)cc1Cl", "AC50": "6.18 µM (active)"}
{"smiles": "C#CC(C)(C)NC(=O)c1cc(Cl)cc(Cl)c1", "AC50": "6.38 µM (active)"}
{"smiles": "CCCOCC(=Nc1ccc(Cl)cc1C(F)(F)F)n1ccnc1", "outcome": "inactive"}
{"smiles": "Cc1ccn2nc(S(=O)(=O)Nc3c(F)cccc3F)nc2n1", "outcome": "inactive"}
{"smiles": "COP(=O)(OC)OC(Br)C(Cl)(Cl)Br", "note": "(stereo not given)", "outcome": "inactive"}
{"smiles": "CCC(=NOC/C=C/Cl)C1=C(O)CC(C2CCOCC2)CC1=O", "note": "(stereo not given)", "outcome": "inactive"}
{"smiles": "CC(C)[C@H](C(=O)O[C@H](C#N)c1cccc(Oc2ccccc2)c1)c1ccc(Cl)cc1", "AC50": "7.47 µM (active)"}
{"smiles": "CCCCN(CC)c1c([N+](=O)[O-])cc(C(F)(F)F)cc1[N+](=O)[O-]", "AC50": "7.05 µM (active)"}
{"smiles": "CC1=NNC(=O)N(/N=C/c2cccnc2)C1", "outcome": "inactive"}
{"smiles": "C[Si](Cn1cncn1)(c1ccc(F)cc1)c1ccc(F)cc1", "outcome": "inactive"}
{"smiles": "CCCSP(=O)(OCC)SCCC", "outcome": "inactive"}
{"smiles": "CN(C)NC(=O)CCC(=O)O", "outcome": "inactive"}
{"smiles": "CC(C)=CC1C(C(=O)OCN2C(=O)C3=C(CCCC3)C2=O)C1(C)C", "note": "(stereo not given)", "outcome": "inactive"}
{"smiles": "Cc1cc(C2CC2)nc(Nc2ccccc2)n1", "outcome": "inactive"}
{"smiles": "CC(C)N(C(=O)SCC(Cl)=C(Cl)Cl)C(C)C", "outcome": "inactive"}
{"smiles": "CCCOc1nn(C(=O)NS(=O)(=O)c2ccccc2C(=O)OC)c(=O)n1C", "outcome": "inactive"}
{"smiles": "CCc1cnc(C2=NC(C)(C(C)C)C(=O)N2)c(C(=O)O)c1", "note": "(stereo not given)", "outcome": "inactive"}
{"smiles": "CCC(=O)Nc1ccc(Cl)c(Cl)c1", "outcome": "inactive"}
{"smiles": "Cc1nn(-c2cc(NS(C)(=O)=O)c(Cl)cc2Cl)c(=O)n1C(F)F", "outcome": "inactive"}
{"smiles": "CCNc1nc(Cl)nc(NC(C)(C)C#N)n1", "outcome": "inactive"}
{"smiles": "CCCCOC(=O)c1ccccc1C(=O)O", "outcome": "inactive"}
{"smiles": "CCc1cccc(CC)c1N(COC)C(=O)CCl", "outcome": "inactive"}
{"smiles": "COP(=O)(NC(C)=O)SC", "note": "(stereo not given)", "outcome": "inactive"}
{"smiles": "CC(=NC#N)N(C)Cc1ccc(Cl)nc1", "outcome": "inactive"}
{"smiles": "CC(COc1ccc(Oc2ccccc2)cc1)Oc1ccccn1", "note": "(stereo not given)", "AC50": "4.89 µM (active)"}
{"smiles": "COc1cccc(C(=O)NN(C(=O)c2cc(C)cc(C)c2)C(C)(C)C)c1C", "AC50": "8.82 µM (active)"}
{"smiles": "CCOP(=O)(NC(C)C)Oc1ccc(SC)c(C)c1", "note": "(stereo not given)", "outcome": "inactive"}
{"smiles": "CNC(=O)Oc1cccc2c1OC(C)(C)O2", "outcome": "inactive"}
{"smiles": "CCOC(=O)CC(SP(=O)(OC)OC)C(=O)OCC", "note": "(stereo not given)", "outcome": "inactive"}
